# Laboratory results from publication PMC7826789 (International Journal of Molecular Sciences, 2021).
# Columns and labels:
# Conditions in all cases: Compound Concentration (nM):1000
# PIK3CA(C420R) = tested on: PIK3CA(C420R)
# PIK3CA(E542K) = tested on: PIK3CA(E542K)
# PIK3CA(E545A) = tested on: PIK3CA(E545A)
# PIK3CA(E545K) = tested on: PIK3CA(E545K)
# PIK3CA(H1047L) = tested on: PIK3CA(H1047L)
# PIK3CA(H1047Y) = tested on: PIK3CA(H1047Y)
# PIK3CA(I800L) = tested on: PIK3CA(I800L)
# PIK3CA(M1043I) = tested on: PIK3CA(M1043I)
# PIK3CA(Q546K) = tested on: PIK3CA(Q546K)
# PIK3CA = tested on: PIK3CA
# PIK3CB = tested on: PIK3CB
# PIK3CD = tested on: PIK3CD
# PIK3CG = tested on: PIK3CG
# PIK4CB = tested on: T1, PIK4CB
# T1 construct: gene PI4KB
# PIKFYVE = tested on: PIKFYVE
# PIM1 = tested on: PIM1
# PIM2 = tested on: PIM2
# PIM3 = tested on: PIM3
# PIP5K1A = tested on: PIP5K1A
# PIP5K1C = tested on: PIP5K1C
# 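Also: KINOMEscan scanMAX binding as percent activity remaining versus control; lower means stronger binding.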
Compound,Percent Control (PIK3CA(C420R)),Percent Control (PIK3CA(E542K)),Percent Control (PIK3CA(E545A)),Percent Control (PIK3CA(E545K)),Percent Control (PIK3CA(H1047L)),Percent Control (PIK3CA(H1047Y)),Percent Control (PIK3CA(I800L)),Percent Control (PIK3CA(M1043I)),Percent Control (PIK3CA(Q546K)),Percent Control (PIK3CA),Percent Control (PIK3CB),Percent Control (PIK3CD),Percent Control (PIK3CG),Percent Control (PIK4CB),Percent Control (PIKFYVE),Percent Control (PIM1),Percent Control (PIM2),Percent Control (PIM3),Percent Control (PIP5K1A),Percent Control (PIP5K1C)
Nc1ncnc2occ(-c3ccc(NC(=O)Nc4cc(C(F)(F)F)ccc4F)cc3)c12 [GW770249X],100%,100%,100%,100%,100%,100%,100%,90%,100%,100%,100%,100%,100%,100%,95%,100%,100%,100%,100%,90%
Cl.O=S1CCN(Cc2ccc(-c3ccc4ncnc(Nc5ccc(OCc6ccccc6)c(F)c5)c4c3)o2)CC1 [GW576924A],100%,100%,100%,100%,100%,100%,100%,88%,100%,100%,96%,100%,100%,100%,86%,100%,100%,100%,100%,67%
CCS(=O)(=O)c1ccc(OC)c(Nc2ncc(-c3cccc(F)c3)o2)c1 [GW621970X],100%,100%,100%,100%,100%,97%,100%,93%,100%,100%,100%,100%,100%,100%,100%,100%,100%,100%,99%,28%
CCc1ccc(Oc2nccc(-c3c(-c4ccc(F)cc4)ncn3C3CCNCC3)n2)cc1 [SB-242719],81%,98%,87%,92%,63%,81%,91%,100%,90%,92%,99%,72%,95%,100%,100%,100%,100%,100%,87%,100%
Cc1cc(O)cc(C)c1/C=C/c1cncc(C(N)=O)c1 [GW435821X],100%,100%,100%,100%,100%,100%,100%,88%,100%,96%,100%,81%,100%,100%,100%,100%,100%,100%,100%,67%
O=C(Nc1n[nH]c2nc(-c3ccc(O)cc3)c(Br)cc12)C1CC1 [SB-725317],92%,100%,100%,100%,100%,93%,100%,100%,100%,100%,100%,75%,100%,100%,99%,23%,0.4%,9.3%,100%,59%
COc1ccc2c(-c3ccnc(Nc4cccc(OC(F)(F)F)c4)n3)cnn2n1 [GW810372X],86%,100%,90%,97%,75%,82%,91%,100%,100%,100%,100%,69%,85%,72%,69%,100%,100%,100%,77%,66%
NS(=O)(=O)c1ccc(N/N=C2\C(=O)Nc3ccc(Cl)cc32)cc1 [GW280670X],100%,100%,100%,100%,100%,100%,100%,100%,100%,100%,100%,94%,100%,100%,94%,100%,100%,100%,100%,80%
COc1cc(N2CCN(C(C)C)CC2)ccc1Nc1nc(Nc2ccc(F)cc2C(=O)NC[C@@H](O)CO)c2cc[nH]c2n1 [GSK1392956A],99%,100%,100%,95%,100%,83%,97%,97%,100%,100%,96%,80%,100%,100%,95%,100%,100%,100%,100%,100%
CC1=C(C(=O)Nc2ccc3[nH]ncc3c2)C(c2ccc(Cl)c(Cl)c2)CC(=O)N1 (stereo not shown) [GSK299115A],90%,73%,90%,73%,97%,76%,78%,68%,83%,82%,75%,100%,93%,80%,100%,83%,100%,91%,86%,100%
COc1cccc(-c2c[nH]c3c(N/N=C/c4ccncc4)ncnc23)c1 [GW814408X],100%,100%,100%,100%,99%,78%,100%,99%,100%,95%,100%,92%,88%,100%,1.1%,82%,100%,75%,71%,28%
C[C@@H](Oc1cc(-n2cnc3ccc(OC4CCN(C)CC4)cc32)sc1C(N)=O)c1ccccc1Cl [GSK579289A],60%,80%,67%,78%,76%,100%,78%,72%,100%,65%,20%,27%,11%,100%,15%,19%,100%,29%,21%,72%
CCS(=O)(=O)c1ccc(OC)c(Nc2ncc(-c3cccc(OC)c3)o2)c1 [GW580509X],100%,100%,100%,100%,100%,98%,100%,100%,100%,100%,100%,93%,100%,40%,91%,100%,100%,100%,100%,17%
COc1ccc2[nH]c3c4[nH]c5ccc(OC)cc5c4c4c(c3c2c1)C(=O)NC4=O [GW296115X],90%,92%,100%,84%,74%,89%,93%,95%,91%,91%,88%,64%,87%,100%,0%,46%,0.5%,2.6%,100%,81%
COc1cc(C)c(N(C)C(=O)CN(C)C)cc1Nc1nc(Nc2cccc(F)c2C(N)=O)c2cc[nH]c2n1 [GSK2219385],84%,100%,97%,100%,100%,67%,100%,100%,100%,100%,100%,75%,100%,85%,97%,90%,92%,86%,100%,100%
COc1cccc(-n2ncc3c(N/N=C/c4ccncc4)ncnc32)c1 [GW784752X],100%,100%,100%,92%,100%,100%,96%,100%,100%,100%,94%,100%,54%,90%,18%,100%,100%,100%,86%,79%
CN(C)CCNC(=O)Nc1ccc(N(C)c2ccnc(Nc3ccc(CS(C)(=O)=O)cc3)n2)cc1.Cl [GW830900A],100%,84%,100%,80%,100%,98%,86%,92%,87%,92%,84%,76%,91%,11%,100%,100%,100%,97%,23%,86%
COc1ccc2cc(-c3c(-c4ccncc4)nc(-c4ccc(S(C)(=O)=O)cc4C)n3C)ccc2c1 [SB-633825],88%,79%,84%,81%,100%,91%,83%,83%,91%,70%,94%,100%,79%,69%,100%,78%,97%,80%,95%,100%
COc1ccc(COc2ccc(Cc3cnc(N)nc3N)cc2OC)cc1 [GW632580X],100%,96%,100%,91%,75%,100%,93%,100%,100%,76%,93%,100%,77%,100%,100%,100%,91%,100%,94%,100%
CN(C)c1cc2c(Nc3ccc4c(cnn4Cc4ccccc4)c3)ncnc2cn1 [GW282974X],83%,90%,95%,67%,88%,70%,76%,97%,85%,89%,89%,70%,96%,100%,100%,91%,93%,90%,100%,100%
